The source of these data is PubChem BioAssay (NCATS).

Inconclusive results are not listed. Active and inactive are the calls of the source. Calls follow the shape of the dose curve; as a rule, active = well fitted cell-killing curve with a large enough effect; inconclusive = small, poorly fitted or top-dose-only effect; inactive = flat fitted curve, though single readings scatter.
Potency is read from the fitted curve at half-maximal effect.

The assay is described as follows: Cell Viability - LYMP2-023 (AID 975). Also: nearly all actives have a fitted effect of over 55% in size.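 As to activity change, negative = cytotoxicity: plate controls were DMSO only for no effect and 92 µM tetraoctylammonium bromide control for full effect.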 The settings on record: LYMP2-023 lymphoblastoid cell viability; series mostly up to 92.2 µM; activity change, negative = cytotoxicity: at the top concentration. From the text: NIH Chemical Genomics Center [NCGC]
NIH Molecular Libraries Screening Centers Network [MLSCN]
National Institutes of Environmental Health Sciences [NIEHS]
National Toxicology Program [NTP]
We have developed a 1536-well cell-based assay for quantitative high throughput screening (qHTS) against a number of cell lines to determine in vitro cytotoxicity of small molecules. This particular assay uses a human lymphoblastoid cell line (LYMP2-023) purchased from Coriell Institute for Medical Research.
NCGC Assay Protocol Summary:
The CellTiter-Glo luminescent cell viability assay (Promega) is a homogeneous method to measure the number of viable cells in culture. The end point readout of this assay is based on quantitation of intracellular ATP, an indicator of metabolic activity, using the luciferase reaction. Luciferase catalyzes the oxidation of beetle Luciferin to oxyluciferin and light in the presence of ATP. The luminescent signal is proportional to amount of ATP present.
Using the CellTiter-Glo luminescent cell viability assay, the amount of cellular ATP was measured in the lymphoblastoid cell line with complete culture medium following compound treatment for 24 hours. The assay was performed in opaque white Kalypsys 1536-well plates. In the screen, tetraoctylammonium bromide was used as positive control. Library compounds were measured for their ability to cause acute toxicity in the cell line, as reflected by a decrease in intracellular ATP levels, in a concentration-dependent manner. […] AC50 values were determined from concentration-response data modeled with the standard Hill equation.
qHTS protocol for CellTiter Glo lymphoblastoid cellular assay
[Step] [Parameter] [Value] [Description]
1. Reagent; 5 uL; 2500 lymphoblastoid cells/well
2. Time; 5 hr; 37 C incubation
4. Controls; 23 nL; Tetraoctylammonium bromide 6.4pM to 92 uM
5. Time; 24 hr; 37 C incubation
6. Reagent; 5 uL; CellTiter Glo reagent
7. Time; 30 min; Room Temperature
8. Detection; Luminescence; Viewlux plate reader
Keywords: cell viability, cytotoxicity, lymphoblastoid cell line, luminescence, NTPHTS, NTPHTS_NCGC, NIEHS, DSSTox, MLSMR, MLSCN, NIH Roadmap, qHTS, NCGC
On to `CC(C)(COCC1CO1)COCC1CO1` (stereo not given), for which the “activity change, negative = cytotoxicity” value is -5.47% (inactive).

As for `O=NN1CCCCC1`, the “activity change, negative = cytotoxicity” value was -0.0303% (inactive).

On to `CC(C)(C)c1ccccc1O`, for which the “activity change, negative = cytotoxicity” value is 1.43% (inactive).

Turning to `c1ccc2c(c1)CCNC2`, the “activity change, negative = cytotoxicity” value was -2.18% (inactive).

Take `ClCc1ccccc1`: the “activity change, negative = cytotoxicity” value is 0.522% (inactive).

With `N#C/C=C/C#N`, the Potency is 39.8 µM (active).

Consider `Cc1ccc(OP(=O)(Oc2ccc(C)cc2)Oc2ccc(C)cc2)cc1`, for which the “activity change, negative = cytotoxicity” value is 0.152% (inactive).

On to `O=C(O)c1cc(Cl)ccc1Cl`, for which the “activity change, negative = cytotoxicity” value was -5.56% (inactive).

On to `S=c1[nH]c2ccccc2[nH]1`, for which the “activity change, negative = cytotoxicity” value is 2.63% (inactive).

For `Nc1ccc(Oc2ccc(N)cc2)cc1`, the “activity change, negative = cytotoxicity” value is -0.0254% (inactive).

Regarding `COC(=O)c1ccccc1N`, the “activity change, negative = cytotoxicity” value was -3.95% (inactive).

As to `Cc1ccc(N)cc1N`, the “activity change, negative = cytotoxicity” value is -2.68% (inactive).

In the case of `CCNCC`, the “activity change, negative = cytotoxicity” value is 2.07% (inactive).

As to `BrCC(Br)(Br)Br`, the Potency is 20 µM (active).

Consider `C=CC(=O)OCCO`, for which the “activity change, negative = cytotoxicity” value was -27.7% (inactive).

Regarding `Cc1ccc(N=C=O)cc1N=C=O`, the “activity change, negative = cytotoxicity” value was -14.5% (inactive).

For the compound `O=Cc1ccc(Cl)cc1Cl`, the “activity change, negative = cytotoxicity” value is -3.88% (inactive).

Consider `CCC#N`, for which the “activity change, negative = cytotoxicity” value was -3.94% (inactive).

In the case of `O=[N+]([O-])c1cc(Cl)c(Cl)cc1Cl`, the “activity change, negative = cytotoxicity” value is -10.2% (inactive).

On to `C=CC(=O)OCCN(C)C`, for which the “activity change, negative = cytotoxicity” value is 4.58% (inactive).

On to `COC(=O)Nc1nc2ccccc2[nH]1`, for which the “activity change, negative = cytotoxicity” value is -8.21% (inactive).

`ClCCCCl`: the “activity change, negative = cytotoxicity” value was 0.0109% (inactive).

Turning to `CC(=O)[O-].CC(=O)[O-].CC(=O)[O-].[Cr+3]`, the “activity change, negative = cytotoxicity” value is -6% (inactive).

With `C=CC=O`, the “activity change, negative = cytotoxicity” value was 3.3% (inactive).

Turning to `Cc1ccc2c(C)cccc2c1`, the “activity change, negative = cytotoxicity” value is 4.81% (inactive).

`CCN(CC)CCO`: the “activity change, negative = cytotoxicity” value was -1.23% (inactive).

On to `Cc1cc(-c2ccc(N)c(C)c2)ccc1N`, for which the “activity change, negative = cytotoxicity” value was 5.12% (inactive).

Regarding `CC(C)(OOC(C)(C)c1ccccc1)c1ccccc1`, the “activity change, negative = cytotoxicity” value was 1.19% (inactive).

Turning to `CCOS(C)(=O)=O`, the “activity change, negative = cytotoxicity” value is -2.15% (inactive).

`N#CCBr`: the “activity change, negative = cytotoxicity” value was -3.98% (inactive).

`C=C(Cl)CSC(=S)N(CC)CC`: the “activity change, negative = cytotoxicity” value is -11.6% (inactive).

In the case of `[O-][Cl+2]([O-])O`, the “activity change, negative = cytotoxicity” value was -1.01% (inactive).

For `CC(=O)CCC(C)=O`, the “activity change, negative = cytotoxicity” value is -1.61% (inactive).

As to `Clc1ccc(C(c2ccccc2Cl)C(Cl)(Cl)Cl)cc1` (stereo not given), the “activity change, negative = cytotoxicity” value was -9.07% (inactive).

For the compound `O=C(O)CCl`, the “activity change, negative = cytotoxicity” value is -4.34% (inactive).

In the case of `N#CC(Cl)(Cl)Cl`, the “activity change, negative = cytotoxicity” value was -0.771% (inactive).

`CN(C)C(=O)Nc1ccc(Cl)cc1`: the “activity change, negative = cytotoxicity” value was -2.6% (inactive).

In the case of `C1CC2OC2CC1C1CO1` (stereo not given), the “activity change, negative = cytotoxicity” value is 3.81% (inactive).

For `CCCN(CCC)c1c([N+](=O)[O-])cc(C(F)(F)F)cc1[N+](=O)[O-]`, the “activity change, negative = cytotoxicity” value was 1.09% (inactive).

`C=CC(=O)OCC(CC)CCCC` (stereo not given): the “activity change, negative = cytotoxicity” value was -2.51% (inactive).
